What was measured:
Assay in all cases: thermal shift delta Tm vs DMSO control; higher = stronger stabilization (binding)
Details in all cases: 12.5 µM; protein concentration 2 µM
LOC_OS02G45750-cb003 = system: LOC_OS02G45750-cb003
In short: (§1)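 The melting temperature shift given here is a triplicate mean, measured against protein that received only DMSO. Melting temperatures came from Boltzmann fits of differential scanning fluorimetry data on E. coli-expressed, purified rice kinase domain constructs. Each 19.5 μl well contained 2 μM kinase, 100 mM potassium phosphate pH 7.5, 150 mM NaCl, 10% glycerol, 5 × SYPRO Orange and compound in DMSO. Plates were scanned from 25°C to 95°C at 0.05°C/s.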

LOC_OS02G54510-cb004 = system: LOC_OS02G54510-cb004
In short: as §1

LOC_OS03G04050-cb001 = system: LOC_OS03G04050-cb001
In short: as §1

LOC_OS03G12390-cb001 = system: LOC_OS03G12390-cb001
In short: as §1

LOC_OS03G27990-cb004 = system: LOC_OS03G27990-cb004
In short: as §1

LOC_OS03G50450-cb001 = system: LOC_OS03G50450-cb001
In short: as §1

LOC_OS03G50810-cb003 = system: LOC_OS03G50810-cb003
In short: as §1

LOC_OS04G35114-cb001 = system: LOC_OS04G35114-cb001
In short: as §1

LOC_OS04G38480-cb003 = system: T1, LOC_OS04G38480-cb003
T1 sequence (whole entry): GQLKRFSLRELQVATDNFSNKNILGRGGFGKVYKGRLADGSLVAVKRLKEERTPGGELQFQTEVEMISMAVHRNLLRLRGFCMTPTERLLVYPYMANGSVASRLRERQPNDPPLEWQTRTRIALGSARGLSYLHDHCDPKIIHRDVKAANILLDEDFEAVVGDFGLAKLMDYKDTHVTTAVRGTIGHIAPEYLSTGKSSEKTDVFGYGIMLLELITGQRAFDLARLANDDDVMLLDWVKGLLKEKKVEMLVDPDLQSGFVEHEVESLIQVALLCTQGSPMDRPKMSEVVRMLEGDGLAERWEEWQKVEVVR
In short: as §1

LOC_OS04G41100-cb001 = system: T2, LOC_OS04G41100-cb001
T2 sequence (whole entry): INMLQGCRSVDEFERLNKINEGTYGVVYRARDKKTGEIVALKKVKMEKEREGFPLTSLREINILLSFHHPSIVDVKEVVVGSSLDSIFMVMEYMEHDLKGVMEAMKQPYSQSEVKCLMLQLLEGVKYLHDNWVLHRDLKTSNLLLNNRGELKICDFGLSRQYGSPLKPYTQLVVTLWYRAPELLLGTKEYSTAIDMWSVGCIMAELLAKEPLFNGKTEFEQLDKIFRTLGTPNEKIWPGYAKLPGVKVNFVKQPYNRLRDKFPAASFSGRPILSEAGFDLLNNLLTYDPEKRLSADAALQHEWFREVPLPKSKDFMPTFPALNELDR
In short: as §1

| Structure (SMILES) | thermal shift delta Tm (LOC_OS02G45750-cb003) | thermal shift delta Tm (LOC_OS02G54510-cb004) | thermal shift delta Tm (LOC_OS03G04050-cb001) | thermal shift delta Tm (LOC_OS03G12390-cb001) | thermal shift delta Tm (LOC_OS03G27990-cb004) | thermal shift delta Tm (LOC_OS03G50450-cb001) | thermal shift delta Tm (LOC_OS03G50810-cb003) | thermal shift delta Tm (LOC_OS04G35114-cb001) | thermal shift delta Tm (LOC_OS04G38480-cb003) | thermal shift delta Tm (LOC_OS04G41100-cb001) |
| --- | --- | --- | --- | --- | --- | --- | --- | --- | --- | --- |
| CCCCCCCCCCCCCCCCOP(=O)([O-])OCC[N+](C)(C)C [Miltefosine] | -1.69 °C | -3.98 °C | -6.02 °C | -3.65 °C | -2.36 °C | -1.33 °C | -3.31 °C | -3.53 °C | -0.41 °C | -0.66 °C |
| Cc1n[nH]c2ncc(C(=O)N3CCC[C@H]3c3ccc(Cl)cc3)cc12 | 0.21 °C | 0.12 °C | 0.41 °C | 0.13 °C | 0.35 °C | 0.17 °C | 0.18 °C | 0.28 °C | 0.98 °C | 0.46 °C |
| CCN(CC)CCNC(=O)c1c(C)[nH]c(/C=C2\C(=O)Nc3ccc(F)cc32)c1C [Sunitinib Malate] | 12.4 °C | 0.41 °C | 0.23 °C | 7.66 °C | 6.23 °C | 2.74 °C | 6.79 °C | 10.1 °C | 2.16 °C | 0.97 °C |
| NC1(Cc2ccc(Cl)cc2)CCN(c2ncnc3[nH]ccc23)CC1 | 0.79 °C | 0.26 °C | 0.46 °C | 1.47 °C | 0.26 °C | 0.97 °C | 0.62 °C | 0.68 °C | 0.64 °C | 0.33 °C |
| Cc1ccc(C(=O)Nc2cccc(C(F)(F)F)c2)cc1Nc1nc(-c2cccnc2)nc2c1cnn2C | 0.71 °C | 1.84 °C | 0.36 °C | 1.07 °C | 0.25 °C | 0.79 °C | 0.32 °C | 0.29 °C | 0.47 °C | 0.58 °C |
| CC(C)(C)c1nc(-c2cccc(NS(=O)(=O)c3c(F)cccc3F)c2F)c(-c2ccnc(N)n2)s1 | 2.7 °C | 2.41 °C | 0.43 °C | 0.52 °C | 0.49 °C | 1.42 °C | 1.63 °C | 2.09 °C | 2.46 °C | 2.47 °C |
| COc1ccc(Cl)c(Nc2nc3ccccc3nc2NS(=O)(=O)c2cccc(NC(=O)C(C)(C)N)c2)c1 [Pilaralisib (XL147)] | 1.06 °C | -0.18 °C | 0.85 °C | 2.37 °C | 1.12 °C | 1.09 °C | 1.54 °C | 2.89 °C | 2.92 °C | 1.52 °C |
| CN1CCC(Nc2nc(Nc3ccc(Oc4ccccc4)cc3)c3c(=O)[nH]cc(Br)c3n2)CC1 | 6.91 °C | 0.98 °C | 0.8 °C | 2.05 °C | 1.75 °C | 1.67 °C | 2.6 °C | 4.37 °C | 2.13 °C | 0.75 °C |
| CCCCCCCCCC(=O)CC(O)S(=O)(=O)O (stereo not given) [Sodium Houttuyfonate] | 0.77 °C | 0.52 °C | 0.5 °C | 0.34 °C | 0.41 °C | 0.36 °C | 0.37 °C | 0.65 °C | 1.54 °C | 0.45 °C |

Reference: the supplement of paper PMC9694430
